# Source: PubChem (National Center for Advancing Translational Sciences (NCATS))
# HCMV antiviral – inhibitors of human cytomegalovirus; HFF cells, HCMV-luciferase reporter, 72 h; stronger effect = lower value; activity change, negative = inhibition, % at 57.5 µM; hit rate 4.5% among 410,000; in the data active means activity change below about -60%; inconclusive means no clear call, values can overlap the other calls; inactive means above about -39%
#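 Steps: HFFs plated, 16 h 37C; compounds added; HCMV-luciferase added to MOI 1 PFU/cell; 72 h 37C; OneGlo reagent, 5 min room temperature; luminescence read, normalized to controls.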
# FMDV inh – blocks foot and mouth disease virus; FMDV antiviral cell-based qHTS; Potency, µM (top dose mostly 57.9 µM), for the others: at the highest dose activity change, negative = inhibition, most hits filed as inhibitors; hit rate 1.2% among 410,000; AID 1159524; calls by dose curve; tested in HEK293T cells; further: read-out not given here; potency means the concentration at half of the fitted maximal effect; nearly all actives have a fitted effect of over 45% in size
# VACV Venus inh – vaccinia inhibition (Venus reporter); Vaccinia virus Venus reporter expression, fluorescence; Potency, µM (highest dose often 36.5 µM), without a hit: top-dose activity change, negative = inhibition, usual class: inhibitors; hit rate 0.46% among 330,000; AID 720580; calls by dose curve; tested in A549 cells; further: potency means the concentration at half of the fitted maximal effect; nearly all actives have a fitted effect of over 30% in size
# LASV entry inh – blocks Lassa virus binding to or entry into cells; Lassa virus pseudotype entry inhibition, cell reporter; Potency, µM (doses to about 37.9 µM), without a hit: top-dose activity change, negative = inhibition, hits mostly inhibitors; hit rate 1.2% among 300,000; calls by dose curve; tested in HEK293 cells; further: potency means the concentration at half of the fitted maximal effect; nearly all actives have a fitted effect of over 50% in size
# MARV entry inh – blocks Marburg virus binding to or entry into cells; Marburg virus pseudotyped entry inhibition, cell reporter; Potency, µM (top dose mostly 37.8 µM), without a hit: at the top dose activity change, negative = inhibition, usual class: inhibitors; hit rate 1.8% among 300,000; AID 540276; calls by dose curve; tested in HEK293 cells; further: potency means the concentration at half of the fitted maximal effect
# Vaccinia mCherry – vaccinia inhibition (mCherry reporter). Vaccinia virus mCherry reporter infection, fluorescence. AID 720579. Potency, µM (series often up to 36.5 µM), inactives show top-dose activity change, negative = inhibition, hits mostly inhibitors. hit rate 0.63% among 310,000; calls by dose curve; tested in A549 cells; further: potency means the concentration at half of the fitted maximal effect; nearly all actives have a fitted effect of over 35% in size
# * = called active by the depositor; i = inactive; ? = inconclusive; · = no result given; [ ] = another dose, or the depositor's remark. An excerpt weighted towards active compounds, which were near 6.5% of everything screened. On the % scale 0 is the no-effect control and ±100 the full control effect.
SMILES,HCMV antiviral,FMDV inh,VACV Venus inh,LASV entry inh,MARV entry inh,Vaccinia mCherry
Cc1cc(C)c(CN2CCC(CO)(CCOc3ccccc3)CC2)cc1C,-6.8,-26.1%,-21.2%,?,11.2µM*,-8.0%
COc1ccc(OC)c(C(=O)CN2C(=O)NC(C)(c3ccccc3)C2=O)c1 (stereo unspecified),-60.7*,-12.4%,-22.6%,-23.8%,?,-26.7%
CCCCn1c(SCC(=O)Nc2cc(C(F)(F)F)cc(C(F)(F)F)c2)nnc1C(CC)N(C)C (stereo unspecified),-88.4*,?,?,?,?,-19.3%
O=C(CCCc1c[nH]c2ccccc12)Nc1ncccc1O,-88.2*,-14.9%,·,·,·,·
Cc1oc2ncnc(N3CCCCC3)c2c1C(=O)NCC1CCN(Cc2ccc(F)cc2)CC1,8.9,-23.9%,-3.4%,19.4%[46.1 µM],·,i
CC(C)(C)c1ccc(C(=O)NC(=S)Nc2ccc(N3CCOCC3)cc2)cc1,-18.8,-15.3%,-10.0%,?,0.794µM*,-7.0%
Cc1ccc(C(=O)Nc2ccccc2C(N)=O)o1,29.1,0.0%,·,?,5.8%,·
O=C(Nc1cccc(C(=O)OCc2cc(=O)n3c4c(sc3n2)CCCC4)c1)c1cccc(F)c1,-74.3*,-14.4%,-14.2%,?,·,-17.5%
Oc1ccc(/C=N/Nc2ccnc3cc(Cl)ccc23)c(O)c1O,30.8,-11.0%,4.1%,-4.6%,-7.4%[46.1 µM],-3.6%
CCOc1ccc(N2C(=O)C(c3nnnn3C(C)(C)C)N(Cc3ccc(OC)c(OC)c3)C2=O)cc1 (stereo unspecified),-5.6,·,·,·,·,·
CCOc1ccc(N(C(=O)CNC(=O)c2ccco2)C(C(=O)NC2CCCC2)c2ccncc2)cc1 (stereo unspecified),-11.3,-8.4%,-5.3%,17.6%[46.1 µM],-18.2%[46.1 µM],i
CN(Cc1cnn(C)c1)C(=O)c1ccc(OC2CCN(CCc3ccccc3)CC2)cc1,-13.7,-18.5%,·,·,·,·
O=C(Nc1cccc(S(=O)(=O)N2CCCCC2)c1)c1ccc2c(=O)n3c(nc2c1)CCCCC3,-88.3*,3.16µM*,?,?,3.16µM*,-28.7%
COc1ccc(/C=C/C(=O)C2C(=O)C=C(C)OC2=O)cc1O (stereo unspecified),-76.7*,-9.2%,13.1%,-3.1%,-21.2%,-13.9%
CN(C)c1nc(-c2ccc3c(c2)OCO3)nc2ccccc12,·,14.5%,·,·,·,·
Cc1ccc(-n2nc(C)c3c(C(F)(F)F)cc(-c4cccnc4)nc32)cc1C,31.5,1.7%,-9.9%,26.2%[46.1 µM],3.1%[46.1 µM],-9.7%
Cc1ccc2nc(-c3ccc(C)c(NC(=O)COc4ccccc4Cl)c3)oc2c1,·,·,-12.0%,·,·,-2.9%
CN(C)c1ccc(/C=N/NC(=O)COc2ccccc2)cc1,66.2,44.5%,-8.6%,?,-11.8%[46.1 µM],-3.5%
CCc1ccc(NC(=O)CSc2nccn2C2CCCC2)cc1,1.7,22.9%,-7.0%,-2.4%[46.1 µM],·,-4.6%
N[C@@H]1C=CC=C(C(=O)O)C1,·,·,·,·,-3.6%,·
O=C(CN1CCNCC1)NC1CCCCC1,4.8,·,·,·,·,·
COc1cc(NS(C)(=O)=O)ccc1Nc1c2ccccc2nc2ccccc12,-96.8*,-17.6%,?,0.58µM*,0.731µM*,0.501µM*
CCOC(=O)c1c(/N=C/N(C)C)sc(/C=N/Nc2ccccc2)c1-c1ccccc1,2.5,-19.2%,·,-4.1%,18.3µM*,·
CCCc1cc(-c2nc(N)ncc2-c2ccc3c(c2)OCCCO3)c(O)cc1OC,?,?,12.6µM*,?,?,?
COCC(=O)Nc1cc(C(=O)N2CCN(c3ccc(Cl)cn3)CC2)c2c(c1)nc(C1CCC1)n2C,·,-10.7%,4.9%,·,·,-1.4%
SMILES,HCMV antiviral,FMDV inh,VACV Venus inh,LASV entry inh,MARV entry inh,Vaccinia mCherry
COc1ccc(CNC(=O)c2cnc3sc(N4CCCCCC4)nn3c2=O)cc1,-38.0,-6.8%,-8.9%,?,·,-8.6%
CC(=O)N1CCN(c2nc3cc(C)ccc3cc2CN(C(=O)c2cccc3ccccc23)C2CC2)CC1,·,2.5%,-4.9%,·,·,-16.8%
Cc1ccc(OCC(=O)Nc2cc(-c3cccc(C)c3)nn2-c2ccccc2)cc1,87.5,16.7%,-11.2%,6.9%[46.1 µM],·,-13.3%
CCc1c(C)sc2c1CCN(Cc1cccc(OC)c1)C2c1ccccc1 (stereo unspecified),-85.6*,-10.5%,-5.2%,?,·,-26.3%
N#Cc1ccc(CN2CC3(CCN(C(=O)c4csnn4)CC3)C2)cc1,·,-6.4%,·,·,·,·
COc1cc2cc(CN(CCc3ccccc3C)C(=S)NCCCN(C)C)c(=O)[nH]c2cc1OC,-36.5,0.0%,-19.3%,?,?,-10.0%
CCOC(=O)C1(Cc2ccc(OC)cc2)CCN(S(C)(=O)=O)CC1,31.5,4.5%,5.9%,15.4%[46.1 µM],-6.4%[46.1 µM],i
CCOC(=O)c1sc2nc(CC(=O)OC)nc(NCCN(CC)CC)c2c1C,-31.4,-11.0%,-26.3%,-14.9%,?,-19.5%
CCCC[C@H]1COCCS(=O)(=O)N1Cc1ccccc1F,-99.1*,-8.6%,-14.0%,·,·,i
Nc1cc2nc3ccccc3oc-2cc1=O,-91.2*,12.6%,?,·,·,?
O=C1Nc2ccc(I)cc2/C1=C/c1cc(Br)c(O)c(Br)c1,·,-18.7%,-12.4%,-0.1%,?,i
Cc1cccc(NC(=O)c2cccc(N3CCCS3(=O)=O)c2)c1,39.5,22.4%,-5.6%,?,·,-12.4%
O=C(COc1ccccc1-c1ccccc1)N/N=C/c1cccc2ccccc12,-81.7*,?,?,?,?,?
c1ccc(CCc2nn3c(Cn4cnc5ccccc54)nnc3s2)cc1,-4.6,?,-18.5%,?,-18.0%,-25.0%
CCCc1c(-c2ccccc2)ncn1Cc1ccccc1OC,-17.0,?,1.8%,·,·,-10.4%
COc1cccc(Nc2nnc(SCc3cc([N+](=O)[O-])cc4c3OCOC4)s2)c1,-10.2,15.8µM*,?,-12.0%,-18.7%,·
CCCn1c(NCc2ccccc2NS(=O)(=O)c2ccc(C)cc2)nc2ccccc21,-25.7,15.2%,?,?,6.31µM*,?
CCOC(=O)c1cc(NC(=O)c2ccc(C)cc2)c(=O)n2c1oc1ccccc12,-4.8,-1.4%,-2.0%,7.8%[46.1 µM],-3.7%[46.1 µM],-1.5%
COc1ccc(N(CC(=O)N/N=C/c2ccc(-c3ccc([N+](=O)[O-])cc3)o2)S(=O)(=O)c2ccc(C)cc2)cc1,-68.2*,-12.9%,-15.2%,-14.1%,?,-2.5%
